# Data from PubChem BioAssay (NCI).
# The panel holds about 79,000 compounds, 15% with a hit somewhere; the sample as a whole holds those more often. A number with no mark means an inactive call. The source made the active and inactive calls. Rule as the data show it: active = growth inhibition above about 70%; inactive = the rest.
# Assays:
# [1] = NCI Yeast Anticancer Drug Screen. Data for the rad52 strain (AID 147);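 also: 0% = growth of vehicle-treated control cultures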; settings: S. cerevisiae rad52 mutant growth inhibition, stronger effect = higher value
# Procedure, shortened: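 DNA repair-defective yeast; compound exposure; growth scored against vehicle controls.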
# [2] = NCI Yeast Anticancer Drug Screen. Data for the wt1 strain (AID 149);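 also: 0% = growth of vehicle-treated wt1 cultures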; settings: S. cerevisiae wt1 strain (SPY 50644) growth inhibition, stronger effect = higher value
# Procedure, shortened: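 wt1 yeast, compound-treated; % growth inhibition vs vehicle control.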
# [3] = NCI Yeast Anticancer Drug Screen. Data for the mgt1 strain (AID 153); settings: S. cerevisiae mgt1 mutant growth inhibition, stronger effect = higher value
# Procedure, shortened: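 Growth inhibition relative to vehicle controls was scored for the mgt1 yeast strain after compound exposure.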
# [4] = NCI Yeast Anticancer Drug Screen. Data for the rad50 strain (AID 155);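 also: 0% = growth of vehicle-only cultures of the same strain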; settings: S. cerevisiae rad50 strain growth inhibition, stronger effect = higher value
# Procedure, shortened: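 Genetically altered yeast (DNA repair pathway); compound treatment; growth inhibition vs vehicle ctrl.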
# [5] = NCI Yeast Anticancer Drug Screen. Data for the mec2-1 strain (AID 157); settings: S. cerevisiae mec2-1 strain, stronger effect = higher value
# Procedure, shortened: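 Growth inhibition is read against vehicle-treated controls after compound exposure of the mec2-1 yeast strain, which is defective in DNA damage repair or cell cycle control.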
# [6] = NCI Yeast Anticancer Drug Screen. Data for the rad14 strain (AID 159);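 also: 0% = growth of vehicle-treated control cultures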; settings: S. cerevisiae rad14 strain growth inhibition, stronger effect = higher value
# Procedure, shortened: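 Test compounds were applied to a repair-deficient yeast strain. Its growth was then compared with that of cultures given vehicle alone, and inhibition was expressed relative to those controls.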
# [7] = NCI Yeast Anticancer Drug Screen. Data for the sgs1 mgt1 strain (AID 161);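 also: 0% = growth of cultures given vehicle only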; settings: S. cerevisiae sgs1 mgt1 strain, stronger effect = higher value
# Procedure, shortened: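 Yeast cells carrying a defined DNA-repair defect were exposed to test compounds. Growth inhibition was measured relative to vehicle-treated controls.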
# [8] = NCI Yeast Anticancer Drug Screen. Data for the CLN2oe strain (AID 163);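 also: 0% = growth of vehicle-only control cultures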; settings: S. cerevisiae CLN2oe strain, stronger effect = higher value
# Procedure, shortened: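 Compound-treated yeast; growth vs vehicle ctrl = % inhibition. Genetically altered strain (cell-cycle control).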
# [9] = NCI Yeast Anticancer Drug Screen. Data for the cln2 rad14 strain (AID 165);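 also: 0% = growth equal to vehicle treated cultures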; settings: S. cerevisiae cln2 rad14 strain, stronger effect = higher value
# Procedure, shortened: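 Growth inhibition, relative to vehicle-treated controls, is the read-out. The test organism is a yeast strain with defined genetic alterations, cln2 rad14.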
# [10] = NCI Yeast Anticancer Drug Screen. Data for the bub3 strain (AID 167); settings: S. cerevisiae bub3 mutant strain, stronger effect = higher value
# Procedure, shortened: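 Yeast carrying a defined mutation is treated with each compound, and growth is compared with that of vehicle-exposed cells to give inhibition.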
# [11] = NCI Yeast Anticancer Drug Screen. Data for the wt2 strain (AID 169);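 also: 0% = growth of vehicle-treated yeast cultures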; settings: S. cerevisiae wt2 strain growth inhibition, stronger effect = higher value
# Procedure, shortened: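 Compound exposure of yeast; growth compared with vehicle controls; inhibition reported.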
# [12] = NCI Yeast Anticancer Drug Screen. Data for the mlh1 strain (AID 171);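 also: 0% = growth of vehicle-treated control cultures of the same strain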; settings: S. cerevisiae mlh1 strain growth inhibition, stronger effect = higher value
# Procedure, shortened: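 Compounds are applied to a genetically altered yeast strain, and its growth is compared with that of vehicle-treated cultures to give percent inhibition.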
# [13] = NCI Yeast Anticancer Drug Screen. Data for the sgs1 strain (AID 173);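 also: 0% = growth of vehicle-only control cultures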; settings: S. cerevisiae sgs1 mutant, stronger effect = higher value
# Procedure, shortened: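 Compounds applied to genetically altered yeast; growth compared with vehicle-treated cultures to give % inhibition.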
# [14] = NCI Yeast Anticancer Drug Screen. Data for the mlh1 rad18 strain (AID 175); settings: S. cerevisiae mlh1 rad18 strain growth inhibition, stronger effect = higher value
# Procedure, shortened: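 Cells of a genetically altered yeast strain, deficient in DNA damage repair, were treated with compound. Their growth was then compared with that of vehicle-treated cultures to give inhibition.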
# [15] = NCI Yeast Anticancer Drug Screen. Data for the rad18 strain (AID 177); settings: S. cerevisiae rad18 mutant growth inhibition, stronger effect = higher value
# Procedure, shortened: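 Compounds are applied to a repair-deficient yeast strain, and growth is compared with that of vehicle-treated cultures to give percent inhibition.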
# [16] = at 5.0 µM (retest, dose inferred, filed as 0.5)
# [17] = at 50.0 µM (retest, dose inferred, filed as 5.0)
compound,measurement,setting,value
N#CSc1ccc(S(N)(=O)=O)cc1,growth inhibition,[1]; at 1.2 µM,-51%
same,growth inhibition,[1]; at 3.7 µM,-48%
same,growth inhibition,[1]; at 11.0 µM,-51%
same,growth inhibition,[1]; at 33.0 µM,-1%
same,growth inhibition,[1]; at 100.0 µM,64%
same,growth inhibition,[2]; at 1.2 µM,-43%
same,growth inhibition,[2]; at 3.7 µM,-50%
same,growth inhibition,[2]; at 11.0 µM,-31%
same,growth inhibition,[2]; at 33.0 µM,-9%
same,growth inhibition,[2]; at 100.0 µM,53%
same,growth inhibition,[3]; at 1.2 µM,-81%
same,growth inhibition,[3]; at 3.7 µM,-91%
same,growth inhibition,[3]; at 11.0 µM,-44%
same,growth inhibition,[3]; at 33.0 µM,-62%
same,growth inhibition,[3]; at 100.0 µM,46%
same,growth inhibition,[4]; at 1.2 µM,-55%
same,growth inhibition,[4]; at 3.7 µM,-39%
same,growth inhibition,[4]; [16],51%
same,growth inhibition,[4]; at 11.0 µM,-36%
same,growth inhibition,[4]; at 33.0 µM,17%
same,growth inhibition,[4]; [17],97% (active)
same,growth inhibition,[4]; at 50.0 µM,56.9%
same,growth inhibition,[4]; at 100.0 µM,73% (active)
same,growth inhibition,[5]; at 1.2 µM,-84%
same,growth inhibition,[5]; at 3.7 µM,-60%
same,growth inhibition,[5]; [16],51%
same,growth inhibition,[5]; at 11.0 µM,-37%
same,growth inhibition,[5]; at 33.0 µM,-2%
same,growth inhibition,[5]; [17],95% (active)
same,growth inhibition,[5]; at 50.0 µM,47.6%
same,growth inhibition,[5]; at 100.0 µM,63%
same,growth inhibition,[6]; at 1.2 µM,-36%
same,growth inhibition,[6]; at 3.7 µM,-43%
same,growth inhibition,[6]; at 11.0 µM,-51%
same,growth inhibition,[6]; at 33.0 µM,-30%
same,growth inhibition,[6]; at 100.0 µM,3%
same,growth inhibition,[7]; [16],0%
same,growth inhibition,[7]; [17],85% (active)
same,growth inhibition,[7]; at 50.0 µM,62.1%
same,growth inhibition,[8]; at 1.2 µM,-27%
same,growth inhibition,[8]; at 3.7 µM,-13%
same,growth inhibition,[8]; at 11.0 µM,2%
same,growth inhibition,[8]; at 33.0 µM,29%
same,growth inhibition,[8]; at 100.0 µM,66%
same,growth inhibition,[9]; [16],64%
same,growth inhibition,[9]; [17],82% (active)
same,growth inhibition,[9]; at 50.0 µM,41.4%
same,growth inhibition,[10]; at 1.2 µM,-23%
same,growth inhibition,[10]; at 3.7 µM,-37%
same,growth inhibition,[10]; [16],5%
same,growth inhibition,[10]; at 11.0 µM,-17%
same,growth inhibition,[10]; at 33.0 µM,37%
same,growth inhibition,[10]; [17],86% (active)
same,growth inhibition,[10]; at 50.0 µM,75.8% (active)
same,growth inhibition,[10]; at 100.0 µM,79% (active)
same,growth inhibition,[11]; at 1.2 µM,-48%
same,growth inhibition,[11]; at 3.7 µM,-45%
same,growth inhibition,[11]; at 11.0 µM,-32%
same,growth inhibition,[11]; at 33.0 µM,-25%
same,growth inhibition,[11]; at 100.0 µM,50%
same,growth inhibition,[12]; at 1.2 µM,-65%
same,growth inhibition,[12]; at 3.7 µM,-44%
same,growth inhibition,[12]; at 11.0 µM,-33%
same,growth inhibition,[12]; at 33.0 µM,8%
same,growth inhibition,[12]; at 100.0 µM,64%
same,growth inhibition,[13]; at 1.2 µM,-68%
same,growth inhibition,[13]; at 3.7 µM,-67%
same,growth inhibition,[13]; at 11.0 µM,-21%
same,growth inhibition,[13]; at 33.0 µM,9%
same,growth inhibition,[13]; at 100.0 µM,65%
same,growth inhibition,[14]; [16],40%
same,growth inhibition,[14]; [17],98% (active)
same,growth inhibition,[14]; at 50.0 µM,59.1%
same,growth inhibition,[15]; at 1.2 µM,-47%
same,growth inhibition,[15]; at 3.7 µM,-45%
same,growth inhibition,[15]; at 11.0 µM,-57%
same,growth inhibition,[15]; at 33.0 µM,28%
same,growth inhibition,[15]; at 100.0 µM,81% (active)
